The source of these data is ChEMBL document CHEMBL3433997, “St. Jude Leishmania screening dataset” (2016).

Assay type in all cases: functional
Assay [1] has as its target Solute carrier family 2, facilitated glucose transporter member 1 (Homo sapiens) (UniProt P11166). As to the kind of experiment: ST_JUDE_LEISH: Cytotoxicity at 2uM final concentration against transgenic Leishmania Mexicana promastigotes LmGLUT1 that are glucose transport deficient and complemented with the human glucose transporter GLUT1. Activity is measured by DNA content using SYBR green in vitro.

Assay [2] addresses Hexose transporter 1 (Plasmodium falciparum) (UniProt O97467). As to the kind of experiment: ST_JUDE_LEISH: Cytotoxicity at 2uM final concentration against transgenic Leishmania Mexicana promastigotes LmPfHT that are glucose transport deficient and complemented with the Plasmodium falciparum hexose transporter. Activity is measured by DNA content using SYBR green in vitro.
Assay [3] addresses Glucose transporter (Leishmania mexicana) (UniProt O61059). As to the kind of experiment: ST_JUDE_LEISH: Cytotoxicity at 2uM final concentration against transgenic Leishmania Mexicana promastigotes LmGT2 that are glucose transport deficient and complemented with the L. Mexicana glucose transporter 2. Activity is measured by DNA content using SYBR green in vitro.

Solute carrier family 2, facilitated glucose transporter member 1 (Homo sapiens), sequence (P11166 whole entry): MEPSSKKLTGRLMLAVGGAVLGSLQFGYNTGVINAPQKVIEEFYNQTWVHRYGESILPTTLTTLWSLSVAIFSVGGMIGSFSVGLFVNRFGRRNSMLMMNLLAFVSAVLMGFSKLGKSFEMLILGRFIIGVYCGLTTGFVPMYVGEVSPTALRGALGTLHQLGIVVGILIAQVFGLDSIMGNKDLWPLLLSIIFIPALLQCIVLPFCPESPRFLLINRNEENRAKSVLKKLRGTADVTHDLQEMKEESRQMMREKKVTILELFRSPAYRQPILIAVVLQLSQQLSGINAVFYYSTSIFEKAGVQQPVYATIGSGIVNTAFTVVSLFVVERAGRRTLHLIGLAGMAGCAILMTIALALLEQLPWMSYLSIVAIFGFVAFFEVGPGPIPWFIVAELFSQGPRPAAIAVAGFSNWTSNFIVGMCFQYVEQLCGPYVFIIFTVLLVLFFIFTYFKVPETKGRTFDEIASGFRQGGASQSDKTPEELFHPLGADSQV

For orientation: inhibition means the change of the read-out against control, counted positive when it falls. As for `COc1ccccc1-n1c(SCC(=O)c2ccc3c(c2)CC(=O)N3C)nnc1-c1cccs1`, the inhibition in assay [1] was found to be 24%; in assay [2], 35.2%; in assay [3] it was 13.3%.

For the compound `COc1cccc(-c2cccc(-c3ccc(NC(=O)c4ccc([N+](=O)[O-])o4)cc3)n2)c1`, the inhibition was 66.2% in assay [1], 59.8% in assay [2] and 23.3% in assay [3].

`O=C(Nc1cccc(F)c1)NC1CCN(CCCCCNC(=O)C2CC2c2ccc(Cl)c(Cl)c2)CC1` (configuration not stated): the inhibition in assay [1] was 0.44%; in assay [2] it was -0.11%; in assay [3], -1.31%.

Take `N#Cc1ccc(-c2ccc(C(=O)NCCCCN3CCC(c4cc(Br)c5c(c4OCC(N)=O)CCCC5)CC3)cc2)cc1`: the inhibition in assay [1] was 2.88%; in assay [2], 1.24%; in assay [3], -0.04%.

As to `COc1ccc(CNCc2ccc(F)cc2)cc1-c1cccc(S(=O)(=O)NCCN2CCCC2)c1`, the inhibition in assay [1] worked out at 0.82%; in assay [2], 0.14%; in assay [3], 1.01%.

For `CC(C)CCNC(=O)[C@@H]1[C@H]2C(=O)N(C3CCCCC3)C(=O)[C@H]2[C@H]2C=C[C@@H]3C(c4ccc(C(C)(C)C)cc4)=NO[C@@H]3N21`, the inhibition in assay [1] worked out at 13.3%; in assay [2], 11.4%; in assay [3] it was 7.33%.

As to `COc1c(C2CCN(CCCCNC(=O)c3ccc(-c4ccc(Cl)cc4)c(O)c3)CC2)ccc2c1CCCC2`, the results for the inhibition in assay [1], in assay [2] and in assay [3] were 2.96%, 2.6% and 0.11%, respectively.

Consider `O=C(Nc1ccc2c(c1)CCC2)c1ccc(N2CCN(c3ccncc3)CC2)cc1`, for which the inhibition in assay [1] amounted to 68.7%; in assay [2], 29.6%; in assay [3], 68.3%.

As for `Cc1cc(N2CCCN(C)CC2)nc(Nc2ccc(Br)cc2)n1`, the figures for the inhibition in assay [1], in assay [2] and in assay [3] were 5.39%, -1.23% and 1.6%, respectively.

As for `CC(=O)N(C)c1cccc(C(=O)Nc2cccc(-c3ccc(-c4nc5cc(C(F)(F)F)ccc5[nH]4)cc3)c2)c1`, the inhibition in assay [1] came to 4.32%; in assay [2] it was 4.03%; in assay [3], 4.63%.

With `O=C(/C=C/c1ccc(Cl)c(Cl)c1)NC1CCN(Cc2ccc(O)cc2)C1` (configuration not stated), the inhibition is 1.46% in assay [1], -0.06% in assay [2] and -0.76% in assay [3].

Regarding `COc1c(O)cc2oc(-c3ccc(O)cc3)cc(=O)c2c1O`, the values for the inhibition in assay [1], in assay [2] and in assay [3] were 1.18%, 1.7% and 3.31%, respectively.

For the compound `COc1cc2nc(SCC(C)C)n(CCCn3ccnc3)c(=N)c2cc1OC`, the inhibition in assay [1] amounted to 3.51%; in assay [2], 6.49%; in assay [3] it was 3.6%.

For the compound `CCNC(=O)Nc1ccc(N(C)c2ccnc(NC3CC3)n2)cc1`, the inhibition came out at 5.12% in assay [1], 3.87% in assay [2] and 5.35% in assay [3].

Regarding `COc1ccc2ccc(F)c(CC(=O)N3CCOC(CNCc4cccc(-c5ccsc5)n4)C3)c2n1` (configuration not stated), the inhibition in assay [1] turned out to be 6.96%; in assay [2] it was 6.66%; in assay [3], 4.23%.

As for `COc1ccc(-c2nc(NC(=O)COc3ccc(C(C)=O)cc3)sc2C)cc1`, the inhibition came to 2.62% in assay [1], 2.48% in assay [2] and 2.69% in assay [3].

Regarding `CN(C)CCNC(=O)[C@H](CC1CCCCC1)NC(=O)c1ccc(O)c(-c2ccc(Cl)c(Cl)c2)c1`, the figures for the inhibition in assay [1], in assay [2] and in assay [3] were 4%, 2.85% and 1.78%, respectively.

In the case of `O=C(NCc1ccccc1)c1ncn(CCCN2CCC(N3CCCC3)CC2)c1-c1ccc(Cl)c(Cl)c1`, the inhibition in assay [1] was -1.45%; in assay [2] it was -1.01%; in assay [3], -1.08%.

Consider `CCOc1ccc2nc(C)cc(N/N=C/c3ccccc3[N+](=O)[O-])c2c1`, for which the inhibition in assay [1] amounted to 33.1%; in assay [2] it was 26.4%; in assay [3] it was 33.9%.
